LEDGF integ inh = blocks HIV-1 LEDGF/p75-dependent DNA integration; TR-FRET IN-LEDGF/p75 DNA integration, Eu/Cy5; inhibition, % at 3.7 µM; 370,000 compounds, 0.64% hits;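 active = inhibition above the screen-wide mean plus 3 SD, cut at about 13% in these data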;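 also: signal is the Cy5 over europium emission ratio at 671 and 618 nm; 0% = plate median of compound wells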
MBD2 DNA inh = inhibitors of human MBD2 binding to methylated oligonucleotide; inhibition, % at 4.4 µM; Q9UBB5; TR-FRET; 370,000 compounds, 0.31% hits; in the data active = inhibition above about 13%
UHRF1 binding = blocks human UHRF1 binding to methylated DNA; Q96T88; UHRF1 binding to methylated oligo, TR-FRET; inhibition, % at 4.4 µM; 370,000 compounds, 0.75% hits; AID 687016; in the data active = inhibition above about 21%;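 also: UHRF1 SRA domain binding a hemimethylated CpG hairpin DNA probe; 0% = median of test compound wells and 100% = reference inhibitor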
Target sequence (Q96T88 whole entry, looked up, the tested form may be a part): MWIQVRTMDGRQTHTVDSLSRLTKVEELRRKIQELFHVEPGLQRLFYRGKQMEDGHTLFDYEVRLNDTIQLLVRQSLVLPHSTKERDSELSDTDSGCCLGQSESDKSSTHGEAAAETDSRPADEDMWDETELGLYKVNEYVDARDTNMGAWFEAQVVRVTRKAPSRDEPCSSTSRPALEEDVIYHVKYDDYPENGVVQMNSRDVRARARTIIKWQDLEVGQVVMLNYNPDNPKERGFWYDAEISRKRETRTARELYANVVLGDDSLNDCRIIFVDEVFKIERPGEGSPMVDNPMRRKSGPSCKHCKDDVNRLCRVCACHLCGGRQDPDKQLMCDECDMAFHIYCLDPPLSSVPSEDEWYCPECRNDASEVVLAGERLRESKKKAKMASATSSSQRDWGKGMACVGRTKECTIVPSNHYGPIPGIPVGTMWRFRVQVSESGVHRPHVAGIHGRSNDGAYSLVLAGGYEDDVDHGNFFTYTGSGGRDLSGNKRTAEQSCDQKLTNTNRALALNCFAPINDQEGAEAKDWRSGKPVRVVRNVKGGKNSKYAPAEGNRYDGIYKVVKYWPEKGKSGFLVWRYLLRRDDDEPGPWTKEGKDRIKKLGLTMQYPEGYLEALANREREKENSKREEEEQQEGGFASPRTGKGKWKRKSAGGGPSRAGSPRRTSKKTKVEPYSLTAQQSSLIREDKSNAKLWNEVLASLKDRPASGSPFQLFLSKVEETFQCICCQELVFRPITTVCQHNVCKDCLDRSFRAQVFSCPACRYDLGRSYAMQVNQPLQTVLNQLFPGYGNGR
PLCb3 inh = PLC-beta3 (human) inhibition, primary screen; Purified PLC-beta3, fluorogenic substrate, fluorescence; inhibition, % at 12.2 µM; 370,000 compounds, 0.18% hits; AID 720704; in the data active = inhibition above about 11%;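 also: 0% = median of compound wells on plate and 100% = full blocker control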
PLCg1 inh = PLC-gamma1 (human) inhibition, primary screen; purified PLC-gamma1, fluorogenic substrate, fluorescence; inhibition, % at 12.2 µM; 370,000 compounds, 0.84% hits
PLCg1 ctr = counter-screen for PLC-beta3 inhibitors: inhibitors of human PLC-gamma1. shares compounds with PLCg1 inh. purified PLC-gamma1, fluorogenic substrate, fluorescence. inhibition, % at 12.3 µM. 3,300 compounds, 3.1% hits
PLCbeta3 conf = confirmation of human PLC-beta3 inhibitors; shares compounds with PLCg1 inh; purified PLC-beta3, fluorogenic substrate fluorescence; inhibition, % at 12.3 µM; 3,300 compounds, 1% hits; AID 743261; in the data active = inhibition above about 11%
Starred values were filed as active, the others as inactive; . = no result shown. In the library only some 2.4% were active in any assay of this set; here they are far more common. Rule as the data show it, unless noted: active = inhibition above about 9.5%; inactive = the rest.

SMILES | LEDGF integ inh | MBD2 DNA inh | UHRF1 binding | PLCb3 inh | PLCg1 inh | PLCg1 ctr | PLCbeta3 conf
Cc1ccccc1NC(=O)Cc1nc(COC(=O)c2cc([N+](=O)[O-])ccc2NCCO)cs1 | 1 | -5 | 1 | 6 | 10* | -5 | -5
C=CCN1C(C(=O)OC)CN(Cc2cn(Cc3ccc(F)cc3)nn2)CCS1(=O)=O (stereo not drawn) | 6 | 5 | 14 | 7 | 4 | . | .
C#CCNC(=O)C[C@@H]1C[C@]2(C(=O)OCC)CCC3=C2N(CCC3)C1=O | 2 | -1 | -2 | 2 | 1 | . | .
Cc1cccc(NC(=O)CCC(=O)OCC(=O)c2ccc(Oc3ccc([N+](=O)[O-])cc3)cc2)c1 | 6 | 1 | 0 | 6 | 2 | . | .
C=CCN1[C@@H](CC(C)C)COc2cc(F)ccc2S1(=O)=O | -4 | 4 | 2 | 0 | -1 | . | .
Cc1nc(NC(=O)C2CC2)sc1C(=O)Nc1ccccc1 | 2 | -2 | -2 | -3 | 0 | . | .
NC(=O)C1CCN(c2nc(-c3ccc4c(c3)OCCCO4)cs2)CC1 | -3 | 2 | 0 | 2 | 1 | . | .
CCOC(=O)c1csc(NC(=O)C2CCCN(S(=O)(=O)c3cccs3)C2)n1 (stereo not drawn) | -2 | 0 | 3 | -1 | 0 | . | .
CC(CNC(=O)c1cc(Cl)ccc1[N+](=O)[O-])NC(=O)c1cc(Cl)ccc1[N+](=O)[O-] (stereo not drawn) | 1 | -4 | 1 | 4 | 11* | -3 | -1
O=C(Nc1cccc(S(=O)(=O)C(F)F)c1)c1ccc(S(=O)(=O)N2CCOCC2)cc1 | 1 | 0 | 3 | 13* | 4 | 0 | 1
Cn1c(=O)cc(C(=O)N/N=C/c2ccc(F)cc2)[nH]c1=O | 4 | 2 | -1 | -6 | 9.6* | -5 | -8
Cc1ccc(-c2cc(N)n(-c3ccc(F)cc3)n2)cc1 | 8 | -3 | 9 | 1 | 13* | 2 | 6
CCOc1cc(CNCCO)c(Cl)cc1OCC(=O)NCCc1ccccc1 | 5 | -7 | 5 | 12* | 4 | -6 | -2
CN1CC=C(c2ccccc2)N(c2ccc(Br)cc2)C1=O | 1 | -1 | -1 | -1 | -3 | . | .
NC(=O)C1(N2CCCCC2)CCN(Cc2ccccc2Cl)CC1 | 0 | -2 | 2 | 11* | 8 | -5 | -3
CCC1CO/C(=C(\C(Cl)=C(Cl)Cl)[N+](=O)[O-])N1 (stereo not drawn) | 7 | 1 | 6 | 8 | 9.7* | 2 | 9
O=S1(=O)CC(c2ccccc2)=NN=C(c2ccccc2)C1 | 1 | -1 | 0 | 11* | 9 | -1 | -4
CCN(CC)S(=O)(=O)c1cc([N+](=O)[O-])ccc1NNC(=O)Nc1ccc(F)cc1 | 1 | -2 | -1 | 4 | 5 | . | .
COc1ccccc1NC(=O)CC(=O)c1cccc([N+](=O)[O-])c1 | 2 | -1 | -2 | 5 | 1 | . | .
CC(C)(C)OC(=O)C[C@H]1C/C=C\C[C@H](CC(=O)N[C@H](CO)Cc2ccccc2)C(=O)N[C@@H](Cc2ccccc2)COC1=O | -1 | -1 | 6 | 13* | 14* | 1 | 2
CCOC(=O)N1CCN(C(=O)C[C@H]2C[C@@]3(C(=O)OC)C(=C[C@H](C(C)(C)C)O[C@@H]3C)N(Cc3ccco3)C2=O)CC1 | 2 | -1 | 1 | 1 | 2 | . | .
Cc1cc(C)nc(SCc2nnc(SCC(=O)Nc3nc(-c4ccccc4)cs3)n2-c2ccccc2)n1 | 2 | -1 | -1 | 7 | 11* | -3 | 0
COC(=O)[C@]1(CNC(=O)C(C)(C)C)CC(=O)N(C)[C@@H]1c1ccccc1 | 1 | 7 | 0 | 2 | -4 | . | .
CC1CCC(C(C)C)C(OC(=O)C[n+]2cc(-c3ccc(Cl)cc3)n3c2CCC3)C1 (stereo not drawn) | 0 | 4 | 3 | -3 | 9.9* | -3 | -1
Cc1nc([N+](=O)[O-])c(Br)n1CC(=O)c1ccc(Cl)cc1 | -2 | 10 | 5 | 1 | 9.7* | 2 | 0
COC(=O)C(Cc1ccc(O)cc1)NC(=O)C(C)NC(=O)c1ccc(C(C)(C)C)cc1 (stereo not drawn) | 7 | 1 | 3 | 2 | 9.7* | 6 | -14
